# The panel holds about 83,000 compounds, 20% with a hit somewhere; the sample as a whole holds those more often.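 Cells were grown in 96-well plates and exposed to the test compound at a single concentration for 48 hours; results are reported as percent growth, with values below 10 considered active.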 A number with no mark means an inactive call. Calls of active or inactive are those of the source.
# Assays:
# Assay in all cases: NCI-60 one-dose screen, 48 h (100 = growth as untreated, 0 = no growth, -100 = all killed)
# SR leukemia = details: 10 µM unless noted
# RPMI-8226 leukemia = details: 10 µM unless noted
# OVCAR-8 ovarian = details: 10 µM unless noted
# OVCAR-5 ovarian = details: 10 µM unless noted
# OVCAR-4 ovarian = details: 10 µM
# SK-OV-3 ovarian = details: 10 µM unless noted
# IGROV1 ovarian = details: 10 µM unless noted
# OVCAR-3 ovarian = details: 10 µM unless noted
# HS 578T breast = details: 10 µM unless noted
# NCI/ADR-RES ovarian = details: 10 µM unless noted
# T-47D breast = details: 10 µM unless noted
# MDA-MB-435 melanoma = details: 10 µM unless noted
# SW-620 colon = details: 10 µM unless noted
# MCF7 breast = details: 10 µM unless noted
# HCT-116 colon = details: 10 µM unless noted
# HCC-2998 colon = details: 10 µM unless noted
# KM12 colon = details: 10 µM unless noted
Compound,growth (SR leukemia),growth (RPMI-8226 leukemia),growth (OVCAR-8 ovarian),growth (OVCAR-5 ovarian),growth (OVCAR-4 ovarian),growth (SK-OV-3 ovarian),growth (IGROV1 ovarian),growth (OVCAR-3 ovarian),growth (HS 578T breast),growth (NCI/ADR-RES ovarian),growth (T-47D breast),growth (MDA-MB-435 melanoma),growth (SW-620 colon),growth (MCF7 breast),growth (HCT-116 colon),growth (HCC-2998 colon),growth (KM12 colon)
O=C(Nc1cc(-c2cccnc2)nc(NCCCN2CCOCC2)n1)c1cc(Br)cc(C(F)(F)F)c1,4.25% (active),30.2%,58.6%,81.4%,62.2%,92.3%,63.1%,79.9%,54%,56.6%,46.4%,9.55% (active),75.4%,38.6%,35.7%,37.8%,80%
C=CC1=C(C)C2=NC1=CC1=NC(=CC3=C(C)C4=C(O)C(C(=O)O)C(=C5NC(=C2)C(C)C5CCC(=O)O)C4=N3)C(CC)=C1C (stereo not drawn),95.5%,102%,107%,114%,103%,119%,106%,107%,105%,114%,123%,120%,104%,113%,101%,109%,105%
O=C1NC(=O)C(Cc2ccc(OCc3ccc(-c4cc(F)c(F)c(F)c4)cc3)cc2)S1 (stereo not drawn),83.8%,69%,90.2%,93.4%,68.7%,87.5%,69.3%,88.3%,83.5%,82.1%,57.6%,99%,95.2%,83.9%,83.9%,97.3%,81.9%
Cc1cc(C)c(-c2cc(O)c(-c3c(C)cc(C)cc3C)cc2O)c(C)c1,19.9%,42.3%,49.4%,50.7%,58.9%,4.25% (active),70.3%,-25.7% (active),11.9%,57.9%,43%,2.34% (active),26.2%,21.7%,22.6%,45.8%,23.9%
CCCCCCNC(=O)Nc1ncnc2c1ncn2-c1ccccc1,99.5%,91.4%,91.3%,88.9%,85.3%,87.5%,88.1%,111%,97.6%,91.1%,66.6%,102%,95.9%,89.4%,90.2%,118%,108%
COC(=O)[C@H](CC(C)C)NC(=O)NC(=O)NC(=O)CI,-51% (active),61.6%,73.3%,86.9%,59%,92.4%,62%,-74.1% (active),106%,92.2%,17.3%,72.7%,-51.5% (active),33.2%,50%,91.9%,94.1%
COc1ccc2nc3cc(Cl)ccc3c(Nc3ccc(O)cc3)c2c1,-22.2% (active),68.6%,68.5%,104%,90.4%,93.3%,71.3%,83%,76.2%,71.2%,80%,96%,49.1%,24.6%,53.1%,62.1%,63.5%
O=C(O)c1cccc(CN2CCN(c3cc4c(cc3F)c(=O)c(C(=O)O)cn4C3CC3)CC2)c1O,87.5%,103%,96.7%,102%,114%,101%,101%,106%,103%,101%,96.6%,99%,102%,97.6%,104%,105%,104%
CN(C)C(=S)Sc1ccc([N+](=O)[O-])cc1[N+](=O)[O-],7.64% (active),27.7%,18.7%,72.9%,20.8%,93.1%,1.54% (active),1.07% (active),97.5%,40.8%,-34.7% (active),44.4%,-63.1% (active),0.536% (active),-54.4% (active),88.9%,49.1%
